{"source": "PubChem BioAssay (NCATS)", "note": "Inconclusive results are not listed. Calls of active or inactive are those of the source. The call rests on the fitted dose curve; in most records, active means well fitted cell-killing curve with a large enough effect; inconclusive means small, poorly fitted or top-dose-only effect; inactive means flat fitted curve, though single readings scatter. Further: nearly all actives have a fitted effect of over 60% in size.", "data": [{"assay": "Cell Viability - LYMP2-007 (AID 979);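 further: cells exposed to compound for 24 h before reading; 0% = DMSO only and the negative end = 92 µM tetraoctylammonium bromide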", "conditions": "LYMP2-007 lymphoblastoid cell viability; series mostly up to 92.2 µM; activity change, negative = cytotoxicity: at the top concentration", "outline": "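Human lymphoblastoid LYMP2-007 cells (2500/well) preincubated 5 h at 37 C, then treated 24 h at 37 C in complete medium. Viability by CellTiter-Glo ATP luminescence after 30 min at room temperature; AC50 from Hill fits.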", "values": [{"smiles": "COc1ccc(C(=O)c2ccccc2)c(O)c1", "activity change, negative = cytotoxicity": "4.47% (inactive)"}, {"smiles": "COc1ccc(C(Cl)=C(c2ccc(OC)cc2)c2ccc(OC)cc2)cc1", "activity change, negative = cytotoxicity": "-15.3% (inactive)"}, {"smiles": "NC(=O)c1ccccc1O", "activity change, negative = cytotoxicity": "6.32% (inactive)"}, {"smiles": "CCCCC(CC)COC(=O)c1ccc(N(C)C)cc1", "note": "(stereo unspecified)", "activity change, negative = cytotoxicity": "-15.5% (inactive)"}, {"smiles": "CCOc1ccccc1C(N)=O", "activity change, negative = cytotoxicity": "-1.41% (inactive)"}, {"smiles": "O=C(O)c1ccc(S(=O)(=O)N(Cl)Cl)cc1", "activity change, negative = cytotoxicity": "-6.03% (inactive)"}, {"smiles": "CCCN(CCC)S(=O)(=O)c1ccc(C(=O)O)cc1", "activity change, negative = cytotoxicity": "-13.4% (inactive)"}, {"smiles": "OC[C@H]1O[C@@H]2O[C@H]3[C@H](O)[C@@H](O)[C@@H](O[C@H]4[C@H](O)[C@@H](O)[C@@H](O[C@H]5[C@H](O)[C@@H](O)[C@@H](O[C@H]6[C@H](O)[C@@H](O)[C@@H](O[C@H]7[C@H](O)[C@@H](O)[C@@H](O[C@H]8[C@H](O)[C@@H](O)[C@@H](O[C@H]1[C@H](O)[C@H]2O)O[C@@H]8CO)O[C@@H]7CO)O[C@@H]6CO)O[C@@H]5CO)O[C@@H]4CO)O[C@@H]3CO", "activity change, negative = cytotoxicity": "-1.92% (inactive)"}, {"smiles": "NCCNc1cccc2ccccc12", "activity change, negative = cytotoxicity": "-19.4% (inactive)"}, {"smiles": "C=C[C@H]1CN2CC[C@H]1C[C@@H]2[C@@H](O)c1ccnc2ccc(OC)cc12", "activity change, negative = cytotoxicity": "-13.7% (inactive)"}, {"smiles": "COc1cc([C@H]2Oc3cc([C@H]4Oc5cc(O)cc(O)c5C(=O)[C@@H]4O)ccc3O[C@@H]2CO)ccc1O", "activity change, negative = cytotoxicity": "-9.67% (inactive)"}, {"smiles": "C/C=C/c1ccc(O)c(OC)c1", "activity change, negative = cytotoxicity": "-13.8% (inactive)"}, {"smiles": "CCOc1ccc(NC(C)=O)cc1", "activity change, negative = cytotoxicity": "-5.58% (inactive)"}]}, {"assay": "Cell Viability - LYMP2-008 (AID 980);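 further: cells exposed to compound for 24 h at 37 °C; on the % scale 0 is the no-effect control and ±100 the full control effect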", "conditions": "LYMP2-008 lymphoblastoid cell viability, qHTS; series mostly up to 92.2 µM; activity change, negative = cytotoxicity: at the top concentration", "outline": "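LYMP2-008 lymphoblastoid cells (2500/well) plated 5 h, then treated 24 h at 37 C in complete medium. Viability read as intracellular ATP by CellTiter-Glo luminescence after 30 min at room temperature; AC50 from Hill fits.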", "values": [{"smiles": "COc1ccc(C(=O)c2ccccc2)c(O)c1", "activity change, negative = cytotoxicity": "-1.63% (inactive)"}, {"smiles": "COc1ccc(C(Cl)=C(c2ccc(OC)cc2)c2ccc(OC)cc2)cc1", "activity change, negative = cytotoxicity": "-20.4% (inactive)"}, {"smiles": "NC(=O)c1ccccc1O", "activity change, negative = cytotoxicity": "-6.51% (inactive)"}, {"smiles": "CCCCC(CC)COC(=O)c1ccc(N(C)C)cc1", "note": "(stereo unspecified)", "activity change, negative = cytotoxicity": "-9.41% (inactive)"}, {"smiles": "CCOc1ccccc1C(N)=O", "activity change, negative = cytotoxicity": "-6.84% (inactive)"}, {"smiles": "O=C(O)c1ccc(S(=O)(=O)N(Cl)Cl)cc1", "activity change, negative = cytotoxicity": "-11.1% (inactive)"}, {"smiles": "CCCN(CCC)S(=O)(=O)c1ccc(C(=O)O)cc1", "activity change, negative = cytotoxicity": "-1.79% (inactive)"}, {"smiles": "OC[C@H]1O[C@@H]2O[C@H]3[C@H](O)[C@@H](O)[C@@H](O[C@H]4[C@H](O)[C@@H](O)[C@@H](O[C@H]5[C@H](O)[C@@H](O)[C@@H](O[C@H]6[C@H](O)[C@@H](O)[C@@H](O[C@H]7[C@H](O)[C@@H](O)[C@@H](O[C@H]8[C@H](O)[C@@H](O)[C@@H](O[C@H]1[C@H](O)[C@H]2O)O[C@@H]8CO)O[C@@H]7CO)O[C@@H]6CO)O[C@@H]5CO)O[C@@H]4CO)O[C@@H]3CO", "activity change, negative = cytotoxicity": "-8.13% (inactive)"}, {"smiles": "NCCNc1cccc2ccccc12", "activity change, negative = cytotoxicity": "-7.3% (inactive)"}, {"smiles": "C=C[C@H]1CN2CC[C@H]1C[C@@H]2[C@@H](O)c1ccnc2ccc(OC)cc12", "activity change, negative = cytotoxicity": "-7.48% (inactive)"}, {"smiles": "COc1cc([C@H]2Oc3cc([C@H]4Oc5cc(O)cc(O)c5C(=O)[C@@H]4O)ccc3O[C@@H]2CO)ccc1O", "activity change, negative = cytotoxicity": "-1.49% (inactive)"}, {"smiles": "C/C=C/c1ccc(O)c(OC)c1", "activity change, negative = cytotoxicity": "-13.5% (inactive)"}, {"smiles": "CCOc1ccc(NC(C)=O)cc1", "activity change, negative = cytotoxicity": "-5.83% (inactive)"}]}]}
